Active and inactive are the calls of the source. How the source made its calls: active means hit-call score of the fitted dose curve at least 0.9, where 1 is the maximum; inactive means score below 0.9.
Columns and labels:
Conditions in all cases: mRNA level, 48 h; actives raise or lower the signal
[1] = read-out: Bcl-2 (BAD) gene, BAD (gene 572); test: LTEA_HepaRG_BAD: Life Technologies and Expression Analysis (LTEA) Assay for Bcl-2 (BAD) gene using HepaRG (AID 2283469)
Summary of the method: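 BAD transcript change, measured by qRT-PCR against three housekeeping genes and fitted in both directions relative to 0.5% DMSO, after 48 h chemical treatment of human HepaRG liver cells at concentrations up to 100 uM.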

[2] = read-out: Bcl-2 (BAX) gene, BAX (gene 581); test: LTEA_HepaRG_BAX: Life Technologies and Expression Analysis (LTEA) Assay for Bcl-2 (BAX) gene using HepaRG (AID 2283470)
Summary of the method: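 Differentiated HepaRG cells exposed 48 h in serum-free induction medium, eight half-log concentrations from 100 uM, in duplicate, 0.5% DMSO vehicle. BAX mRNA by TaqMan qRT-PCR, normalised to ACTB, GAPDH and POLR2A.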

[3] = read-out: adenosine kinase (ADK) gene, ADK (gene 132); test: LTEA_HepaRG_ADK: Life Technologies and Expression Analysis (LTEA) Assay for adenosine kinase (ADK) gene using HepaRG (AID 2283471)
Summary of the method: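 Differentiated HepaRG cells dosed 48 h in serum-free induction medium, 0.5% DMSO vehicle, eight half-log concentrations from 100 uM, in duplicate. ADK mRNA by TaqMan qRT-PCR normalised to ACTB, GAPDH, POLR2A; bidirectional fit versus DMSO.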

BCL2L11 (gene 10018) = test: LTEA_HepaRG_BCL2L11: Life Technologies and Expression Analysis (LTEA) Assay for Bcl-2 (BCL2L11) gene using HepaRG (AID 2283473)
Summary of the method: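 Differentiated human HepaRG cells in serum-free induction medium were exposed in duplicate for 48 h to eight concentrations (top 100 uM, half-log steps, 0.5% DMSO). BCL2L11 mRNA was quantified by TaqMan qRT-PCR, normalized to ACTB/GAPDH/POLR2A, bidirectional fit versus DMSO.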

[4] = read-out: Apolipoprotein A-V (APOA5) gene, APOA5 (gene 116519); test: LTEA_HepaRG_APOA5: Life Technologies and Expression Analysis (LTEA) Assay for Apolipoprotein A-V (APOA5) gene using HepaRG (AID 2283474)
Summary of the method: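 Differentiated human HepaRG cells were exposed in duplicate for 48 h to eight half-log concentrations from 100 uM in 0.5% DMSO. APOA5 mRNA was quantified by TaqMan qRT-PCR, normalized to ACTB, GAPDH and POLR2A, and fitted bidirectionally against DMSO.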

[5] = read-out: Apoptosis regulator Bcl-2 (Homo sapiens) (UniProt P10415); test: LTEA_HepaRG_BCL2: Life Technologies and Expression Analysis (LTEA) Assay for Bcl-2 gene using HepaRG (AID 2283475)
Summary of the method: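 Differentiated human HepaRG cells in serum-free induction medium exposed 48 h, in duplicate, to 8-point half-log series from 100 uM in 0.5% DMSO. BCL2 mRNA by qRT-PCR (TaqMan/Fluidigm), normalized to ACTB, GAPDH, POLR2A; bidirectional fit against DMSO.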

[6] = read-out: Bcl-2 (BID) gene, BID (gene 637); test: LTEA_HepaRG_BID: Life Technologies and Expression Analysis (LTEA) Assay for Bcl-2 (BID) gene using HepaRG (AID 2283476)
Summary of the method: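 Gene expression by qRT-PCR in HepaRG cells after 48 h exposure, duplicate wells, eight half-log concentrations topping at 100 uM in 0.5% DMSO. Normalized to ACTB, GAPDH, POLR2A; bidirectional fitting relative to DMSO.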

Caspase-3 (Homo sapiens) = Caspase-3 (Homo sapiens) (UniProt P42574); test: LTEA_HepaRG_CASP3: Life Technologies and Expression Analysis (LTEA) Assay for cysteine-aspartic acid protease (CASP3) using HepaRG (AID 2283477)
Summary of the method: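 Differentiated human HepaRG cells in serum-free induction medium were exposed 48 h to 8-point half-log concentrations from 100 uM (0.5% DMSO vehicle). CASP3 mRNA was measured by qRT-PCR, normalised to ACTB, GAPDH and POLR2A, with bidirectional fitting against DMSO.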

[7] = read-out: Cytochrome P450 (CYP24A1), CYP24A1 (gene 1591); test: LTEA_HepaRG_CYP24A1: Life Technologies and Expression Analysis (LTEA) Assay for Cytochrome P450 (CYP24A1) using HepaRG (AID 2283478)
Summary of the method: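 Differentiated HepaRG cells, pre-cultured 48 h, were exposed in duplicate for 48 h in serum-free induction medium to 8 half-log concentrations (top 100 uM, 0.5% DMSO). CYP24A1 mRNA was quantified by TaqMan qRT-PCR, normalized to ACTB/GAPDH/POLR2A, fitted bidirectionally versus DMSO.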

[8] = read-out: Cytochrome P450 (CYP1A2), CYP1A2 (gene 1544); test: LTEA_HepaRG_CYP1A2: Life Technologies and Expression Analysis (LTEA) Assay for Cytochrome P450 (CYP1A2) using HepaRG (AID 2283479)
Summary of the method: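 Differentiated human HepaRG cells in serum-free induction medium were exposed in duplicate for 48 h to 8-point half-log concentrations up to 100 uM in 0.5% DMSO. CYP1A2 mRNA measured by qRT-PCR, normalized to ACTB, GAPDH, POLR2A; bidirectional fit vs DMSO.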

[9] = read-out: Cytochrome P450 (CYP2B6), CYP2B6 (gene 1555); test: LTEA_HepaRG_CYP2B6: Life Technologies and Expression Analysis (LTEA) Assay for Cytochrome P450 (CYP2B6) using HepaRG (AID 2283481)
Summary of the method: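 Differentiated HepaRG cells, serum-free induction medium, exposed 48 h in duplicate to 8-point half-log concentrations from 100 uM in 0.5% DMSO. CYP2B6 mRNA by qRT-PCR, normalized to ACTB, GAPDH, POLR2A; bidirectional fit versus DMSO.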

[10] = read-out: Cytochrome P450 2C19 (Homo sapiens) (UniProt P33261); test: LTEA_HepaRG_CYP2C19: Life Technologies and Expression Analysis (LTEA) Assay for CYP2C19 using HepaRG (AID 2283482)
Summary of the method: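 Differentiated human HepaRG cells were exposed for 48 h in serum-free induction medium to 8 concentrations (top 100 uM, half-log steps, 0.5% DMSO). CYP2C19 mRNA was measured by qRT-PCR, normalized to ACTB/GAPDH/POLR2A, and fitted bidirectionally against DMSO.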

CYP2C8 (gene 1558) = test: LTEA_HepaRG_CYP2C8: Life Technologies and Expression Analysis (LTEA) Assay for CYP2C8 using HepaRG (AID 2283483)
Summary of the method: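 CYP2C8 mRNA induction or loss, by qRT-PCR normalized to ACTB/GAPDH/POLR2A, is read in HepaRG cells after 48 h treatment. Concentrations run from 100 uM down in half-log dilutions, with 0.5% DMSO as vehicle and baseline.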

CYP2C9 (gene 1559) = test: LTEA_HepaRG_CYP2C9: Life Technologies and Expression Analysis (LTEA) Assay for CYP2C9 using HepaRG (AID 2283484)
Summary of the method: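 Cells plated 48 h, switched to serum-free induction medium, then treated in duplicate for 48 h at eight concentrations (max 100 uM, 0.5% DMSO). RNA then analysed by qRT-PCR for CYP2C9; curves fitted in both directions relative to DMSO.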

CYP2E1 (gene 1571) = test: LTEA_HepaRG_CYP2E1: Life Technologies and Expression Analysis (LTEA) Assay for CYP2E1 using HepaRG (AID 2283485)
Summary of the method: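 HepaRG cells, plated 48 h, then exposed 48 h in serum-free induction medium to eight half-log concentrations from 100 uM in 0.5% DMSO, duplicate. CYP2E1 mRNA by qRT-PCR, normalized to ACTB/GAPDH/POLR2A; bidirectional fit versus DMSO.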

CYP4A11 (gene 1579) = test: LTEA_HepaRG_CYP4A11: Life Technologies and Expression Analysis (LTEA) Assay for CYP4A11 using HepaRG (AID 2283486)
Summary of the method: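 Differentiated HepaRG cells, serum-free induction medium, exposed 48 h in duplicate to 8-point half-log series from 100 uM in 0.5% DMSO. CYP4A11 mRNA measured by qRT-PCR, normalized to ACTB, GAPDH, POLR2A; bidirectional fit versus DMSO.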

[11] = read-out: DNA damage-inducible transcript 3 (DDIT3), DDIT3 (gene 1649); test: LTEA_HepaRG_DDIT3: Life Technologies and Expression Analysis (LTEA) Assay for DNA damage-inducible transcript 3 (DDIT3) using HepaRG (AID 2283488)
Summary of the method: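 HepaRG cells, 48 h after plating, exposed 48 h in serum-free induction medium to 8 half-log concentrations up to 100 uM in 0.5% DMSO, in duplicate. DDIT3 mRNA measured by TaqMan qRT-PCR, normalized to ACTB, GAPDH and POLR2A. Fitted bidirectionally against DMSO.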

[12] = read-out: Cytochrome P450 3A4 (Homo sapiens) (UniProt P08684); test: LTEA_HepaRG_CYP3A4: Life Technologies and Expression Analysis (LTEA) Assay for CYP3A4 using HepaRG (AID 2283487)
Summary of the method: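 Differentiated HepaRG cells in serum-free induction medium exposed in duplicate for 48 h to 8 half-log concentrations up to 100 uM in 0.5% DMSO. CYP3A4 mRNA measured by qRT-PCR normalized to ACTB, GAPDH and POLR2A; bidirectional fit versus DMSO.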

[13] = read-out: cysteine-aspartic acid protease (CASP8), CASP8 (gene 841); test: LTEA_HepaRG_CASP8: Life Technologies and Expression Analysis (LTEA) Assay for cysteine-aspartic acid protease (CASP8) using HepaRG (AID 2283480)
Summary of the method: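 HepaRG, 48 h exposure, duplicate wells; 8 conc, half-log from 100 uM, 0.5% DMSO. Serum-free induction medium. CASP8 mRNA by TaqMan qRT-PCR, norm. ACTB/GAPDH/POLR2A; gain/loss fitted vs DMSO.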

Measured: AC50

Cytochrome P450 2C19 (Homo sapiens), sequence (P33261 whole entry, looked up): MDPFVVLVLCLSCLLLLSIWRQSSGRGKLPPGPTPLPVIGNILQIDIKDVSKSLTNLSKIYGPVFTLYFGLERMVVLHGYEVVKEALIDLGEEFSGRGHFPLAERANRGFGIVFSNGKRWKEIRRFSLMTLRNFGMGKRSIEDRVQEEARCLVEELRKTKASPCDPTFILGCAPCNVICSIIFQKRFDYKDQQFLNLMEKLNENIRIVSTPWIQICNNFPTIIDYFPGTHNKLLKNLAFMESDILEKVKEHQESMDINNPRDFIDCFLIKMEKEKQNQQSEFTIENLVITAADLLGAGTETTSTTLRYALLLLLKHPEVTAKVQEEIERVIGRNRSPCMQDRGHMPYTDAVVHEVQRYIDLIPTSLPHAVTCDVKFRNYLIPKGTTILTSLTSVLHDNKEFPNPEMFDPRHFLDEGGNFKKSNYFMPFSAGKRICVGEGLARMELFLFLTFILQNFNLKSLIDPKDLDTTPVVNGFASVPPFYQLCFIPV
Caspase-3 (Homo sapiens), sequence (P42574 whole entry, looked up): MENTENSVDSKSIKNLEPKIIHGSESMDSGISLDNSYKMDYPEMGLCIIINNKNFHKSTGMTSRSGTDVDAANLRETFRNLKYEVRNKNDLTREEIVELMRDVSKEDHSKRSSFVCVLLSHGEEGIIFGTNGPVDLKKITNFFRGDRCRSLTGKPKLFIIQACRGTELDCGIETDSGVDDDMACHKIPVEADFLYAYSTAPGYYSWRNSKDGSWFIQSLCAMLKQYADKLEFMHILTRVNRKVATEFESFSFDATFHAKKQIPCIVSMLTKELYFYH
Apoptosis regulator Bcl-2 (Homo sapiens), sequence (P10415 whole entry, looked up): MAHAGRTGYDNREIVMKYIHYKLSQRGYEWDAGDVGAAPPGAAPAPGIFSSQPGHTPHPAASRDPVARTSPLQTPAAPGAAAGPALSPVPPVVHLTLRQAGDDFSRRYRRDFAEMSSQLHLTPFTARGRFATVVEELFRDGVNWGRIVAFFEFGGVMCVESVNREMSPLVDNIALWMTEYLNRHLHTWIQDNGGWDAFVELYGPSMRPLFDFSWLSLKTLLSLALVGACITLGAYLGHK
Cytochrome P450 3A4 (Homo sapiens), sequence (P08684 whole entry, looked up): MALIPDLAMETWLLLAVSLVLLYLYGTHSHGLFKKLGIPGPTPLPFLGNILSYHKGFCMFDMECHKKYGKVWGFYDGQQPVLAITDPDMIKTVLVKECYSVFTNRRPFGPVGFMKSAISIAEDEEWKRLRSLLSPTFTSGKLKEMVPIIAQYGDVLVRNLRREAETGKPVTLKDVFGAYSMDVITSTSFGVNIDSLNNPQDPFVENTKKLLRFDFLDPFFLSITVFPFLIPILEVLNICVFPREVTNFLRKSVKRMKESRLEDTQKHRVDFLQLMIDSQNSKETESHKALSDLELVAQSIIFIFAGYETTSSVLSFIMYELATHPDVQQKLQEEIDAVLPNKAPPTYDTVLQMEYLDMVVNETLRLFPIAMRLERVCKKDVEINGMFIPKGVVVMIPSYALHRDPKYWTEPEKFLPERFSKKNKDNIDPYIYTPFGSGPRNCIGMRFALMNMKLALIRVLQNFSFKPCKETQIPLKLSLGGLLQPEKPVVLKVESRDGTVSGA

O=C(Nc1ccccc1-c1ccc(Cl)cc1)c1cccnc1Cl
active: [9] 1.62 µM | CYP2E1 (gene 1571) 52.5 µM
not listed: [12] | [13]
inactive: all other assays above

CC1(C)CCC(=Cc2ccc(Cl)cc2)C1(O)Cn1cncn1 (stereo not drawn)
active: [4] 49.8 µM | [8] 23.3 µM | [9] 2.72 µM | [10] 5.03 µM | CYP2C8 (gene 1558) 12.6 µM | CYP2E1 (gene 1571) 27.1 µM | CYP4A11 (gene 1579) 27.8 µM
not listed: [12] | [13]
inactive: all other assays above

COc1ccc(-c2ccccc2)cc1NNC(=O)OC(C)C
active: [8] 74.5 µM
not listed: [13]
inactive: all other assays above

CCOP(=O)(OCC)Oc1nc(Cl)c(Cl)cc1Cl
active: BCL2L11 (gene 10018) 76.6 µM | [4] 83.8 µM | [5] 68.4 µM | [9] 83.6 µM | [10] 80.7 µM | CYP2C8 (gene 1558) 84.5 µM | CYP2C9 (gene 1559) 93 µM | CYP2E1 (gene 1571) 76 µM | CYP4A11 (gene 1579) 77.4 µM | [12] 49.8 µM
inactive: [1] | [2] | [3] | [6] | Caspase-3 (Homo sapiens) | [7] | [8] | [13] | [11]

COP(=O)(OC)O/C(C)=C/C(=O)N(C)C
not listed: [13]
inactive: all other assays above

C=C(C)CN(CC)c1c([N+](=O)[O-])cc(C(F)(F)F)cc1[N+](=O)[O-]
active: [8] 33 µM | [9] 23.6 µM | [10] 50 µM | CYP2E1 (gene 1571) 87.9 µM | [12] 50 µM
not listed: [13]
inactive: all other assays above

CC(C)Oc1cccc(NC(=O)c2ccccc2C(F)(F)F)c1
active: [8] 80 µM | [9] 33 µM | [10] 40.2 µM | CYP2C8 (gene 1558) 50 µM | CYP2E1 (gene 1571) 84.4 µM
not listed: [12] | [13]
inactive: all other assays above

COc1cc(Cl)c(OC)cc1Cl
active: [8] 50 µM | [9] 1.23 µM
not listed: [7] | [10]
inactive: all other assays above

Cc1c(COC(=O)[C@@H]2[C@H](/C=C(\Cl)C(F)(F)F)C2(C)C)cccc1-c1ccccc1
active: [8] 76.3 µM | [10] 17.9 µM | CYP2E1 (gene 1571) 48.2 µM | [12] 11.3 µM | [11] 81.2 µM
not listed: [9]
inactive: all other assays above

COc1cc(OC)nc(NC(=O)NS(=O)(=O)c2ncccc2OCC(F)(F)F)n1
active: [9] 23.8 µM | [10] 16.3 µM | CYP2C9 (gene 1559) 6.59 µM | [12] 13.3 µM
not listed: [13]
inactive: all other assays above

COC(=O)NC(=S)Nc1ccccc1NC(=S)NC(=O)OC
active: [8] 39 µM | [9] 9.55 µM | [10] 13.7 µM | CYP2E1 (gene 1571) 26.8 µM | [12] 6.29 µM
not listed: [13]
inactive: all other assays above

COC(=O)NS(=O)(=O)c1ccc(N)cc1
not listed: [13]
inactive: all other assays above

Source: PubChem BioAssay (EPA / NIEHS)
